# Data from PubChem BioAssay (NCATS).
# Inconclusive results are not listed. A call without a number means that no potency is given here. The source made the active and inactive calls. Calls come from the whole dose curve; as a rule, active = well fitted inhibition curve with a large enough effect; inconclusive = small, poorly fitted or top-dose-only effect; inactive = flat fitted curve, though single readings scatter.
# Molecular target: Calcium and integrin-binding protein 1 (Homo sapiens) (UniProt Q99828)
# Sequence (Q99828 whole entry, looked up): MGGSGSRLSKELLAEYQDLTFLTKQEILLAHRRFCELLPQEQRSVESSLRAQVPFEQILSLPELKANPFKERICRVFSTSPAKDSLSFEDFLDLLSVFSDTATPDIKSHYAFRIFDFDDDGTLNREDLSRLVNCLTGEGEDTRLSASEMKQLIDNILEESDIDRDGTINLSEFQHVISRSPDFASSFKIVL
# Assay: Primary qHTS for Identification of Calcium Integrin Binding Protein 1 (CIB1) Competitor (AID 1508620);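 note: GST tagged CIB1 binding a fluorescein labelled alphaIIb integrin peptide tracer; top concentration of the series differs between compounds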
# Conditions: CIB1-GST / FITC-alphaIIb peptide fluorescence polarization; series mostly up to 57.7 µM
# In short: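 CIB1-GST (1 uM final) and compound incubated 15 min at room temperature before adding FITC-alphaIIb peptide tracer (100 nM final). Competition for binding read by fluorescence polarization (ex 480, em 540) after another 15 min at room temperature.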
row,SMILES,Potency
1,CCOc1cc2ncc(C#N)c(Nc3ccc(OCc4ccccn4)c(Cl)c3)c2cc1NC(=O)/C=C/CN(C)C,inactive
2,CN1CCC(c2c[nH]c3ccc(NC(=O)c4ccc(F)cc4)cc23)CC1,inactive
3,C=C1CCC2C(C)(C)CC(=O)CC2(C)C1CCC(C)CCOC(C)=O (stereo not drawn),inactive
4,C[C@@H]1O[C@@H](O[C@H]2[C@H](O[C@H]3[C@H](O[C@H]4CC[C@@]5(C)C(CC[C@]6(C)C5CC=C5[C@@H]7CC(C)(C(=O)O)C[C@@H](O)[C@]7(C)CC[C@]56C)[C@@]4(C)CO)O[C@H](C(=O)O)[C@@H](O)[C@@H]3O)O[C@H](CO)[C@H](O)[C@@H]2O)[C@H](O)[C@H](O)[C@H]1O (stereo partly drawn),inactive
5,O=C1[C@H](O[C@@H]2O[C@H](CO)[C@@H](O)[C@H](O)[C@H]2O)Oc2ccccc2N1O,inactive
6,C=C1CC2(C(=O)O)CC1CCC2C1(C)CCCC2(C)C(=O)OC(O)C21 (stereo not drawn),inactive
7,O=C(/C=C/c1ccc(O)cc1)OC[C@]12O[C@H]1[C@@H](O)[C@@H]1C=CO[C@@H](O[C@@H]3O[C@H](CO)[C@@H](O)[C@H](O)[C@H]3O)[C@@H]12,inactive
8,CCn1cc(C2=NOC(C(=O)Nc3c(C)n(C)n(-c4ccccc4)c3=O)C2)c(C)n1 (stereo not drawn),inactive
9,O=C(O[C@@H]1O[C@H](CO)[C@@H](O)[C@H](O)[C@H]1O)c1c(O)cc(O)cc1/C=C/c1ccccc1,inactive
10,CC(C)C(C#N)O[C@@H]1O[C@H](CO[C@@H]2OC[C@](O)(CO)[C@H]2O)[C@@H](O)[C@H](O)[C@H]1O (stereo partly drawn),inactive
11,CC1CCC2(C)C(CC(O)C(O)C23CO3)C1(C)CCC1=CC(=O)OC1O (stereo not drawn),inactive
12,CC(=O)O[C@H]1[C@H](C)[C@@H](O)[C@H]2[C@@H]1C=C(C(=O)O)[C@H]1C[C@@H]3[C@H]([C@H]21)[C@H]1C(=O)O[C@@H]2CC[C@@]3(C)O[C@]1(O)[C@@H]2C,inactive
13,CC1(CCC(=O)O)C(=O)C=CC23CC4CC(OC4(C)C2O)C13 (stereo not drawn),inactive
